Compounds with a hit are over-represented: about 27% of the library has one in this group of screens.
CYP2C19 inh = blocks human cytochrome P450 2C19. P33261. CYP2C19 Supersomes, luciferin-H EGE luminescence, 30 min. inhibition, % at 5 µM. 96,000 compounds, 21% hits. AID 778;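 active = CYP2C19 inhibition above a set limit at 5 µM in the primary screen, cut at about 50% in these data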;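 note: plate controls were negative control wells for no effect and 2.5 mM tranylcypromine positive control for full effect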
Target sequence (P33261 whole entry, looked up): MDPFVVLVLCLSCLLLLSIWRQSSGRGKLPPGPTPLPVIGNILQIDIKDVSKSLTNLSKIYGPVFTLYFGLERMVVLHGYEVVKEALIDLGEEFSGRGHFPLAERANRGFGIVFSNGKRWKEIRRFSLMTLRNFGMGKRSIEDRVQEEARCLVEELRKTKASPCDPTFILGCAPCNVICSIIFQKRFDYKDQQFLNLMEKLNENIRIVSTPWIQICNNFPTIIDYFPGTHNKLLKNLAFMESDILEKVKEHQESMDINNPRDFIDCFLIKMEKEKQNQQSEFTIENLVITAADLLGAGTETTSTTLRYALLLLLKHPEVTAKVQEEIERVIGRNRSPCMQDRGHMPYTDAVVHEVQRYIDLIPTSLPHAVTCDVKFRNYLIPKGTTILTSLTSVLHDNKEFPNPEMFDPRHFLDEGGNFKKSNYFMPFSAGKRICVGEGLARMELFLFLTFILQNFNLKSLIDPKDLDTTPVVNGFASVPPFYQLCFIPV
CYP2C9 activ = activators of human CYP2C9; recombinant CYP2C9, luciferin-H conversion, luminescence; active compounds read high; factor 1 = untreated enzyme, 0 = blocked; activation factor at 5 µM; P11712; 96,000 compounds, 1.4% hits; AID 1024;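 active = activation factor of 2 or more for CYP2C9 at a 5 µM dose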;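 note: 0 = sulfaphenazole-blocked wells and 1 = vehicle-only wells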
CYP2C9 inh = blocks human cytochrome P450 2C9; CYP2C9 Supersomes, luciferin-H conversion, luminescence; inhibition, % at 5 µM; 96,000 compounds, 20% hits; AID 777;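 active = blocking of liver enzyme CYP2C9 beyond about 50% at 5 µM, limit read from the data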
CYP2C19 act = increases human CYP2C19 enzyme activity. P33261. recombinant CYP2C19, luciferin-H EGE luminescence; active compounds read high; 0 = fully inhibited enzyme, 1 = untreated enzyme. activation factor at 5 µM. 96,000 tested, under 10 active;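 active = activation factor of at least 2 at 5 µM in the primary screen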;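 note: 0 = wells with 2.5 mM tranylcypromine and 1 = vehicle-only wells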
Cav32 inh = blocks human Cav3.2 T-type calcium channel; O95180; Cav3.2-expressing cells, Fluo-4 calcium fluorescence FDSS; active compounds read low; B-score at 10 µM; 100,000 compounds, 4% hits; AID 449739;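 active = single-dose well whose peak fluorescence ratio is a statistical outlier from its plate by either plate-standardised score or position-corrected B-score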
The depositor's hits bear a star.

`Fc1ccc2c(c1)nnn2C1CCN(Cc2nnnn2C2CCCCC2)CC1` gave CYP2C19 inh 67*, CYP2C9 activ 0.2, CYP2C9 inh 75*, CYP2C19 act 0.3 and Cav32 inh 1.3.
Screening CCOc1cc(/C=C2/C(=O)NC(=O)N(c3ccc(CC)cc3)C2=O)ccc1OC(=O)c1cccs1 returned CYP2C19 inh 59*, CYP2C9 activ 0.8, CYP2C9 inh 19, CYP2C19 act 0.4 and Cav32 inh 1.5.
Cc1cc(C(=O)N2CCC3(CC2)OCCO3)cs1 was read as CYP2C19 inh 74*, CYP2C9 activ 1.1, CYP2C9 inh -8, CYP2C19 act 0.3 and Cav32 inh -1.4.
Screening CC(C)[C@@]1(NC(=O)[C@@H]2C[C@@H]3c4cccc5[nH]cc(c45)C[C@H]3N(C)C2)O[C@@]2(O)[C@@H]3CCCN3C(=O)[C@H](Cc3ccccc3)N2C1=O returned Cav32 inh -5.4*.
Screening C=C(C)c1cccc(C(C)(C)NC(=O)NC2CN3CCC2CC3)c1 (centres undefined) returned CYP2C19 inh -1, CYP2C9 activ 1.1, CYP2C9 inh -6 and CYP2C19 act 1.
For CCC(CO)Nc1ccc([N+](=O)[O-])c2cccnc12 (centres undefined) the results were CYP2C19 inh 58*, CYP2C9 activ 0.7, CYP2C9 inh 27, CYP2C19 act 0.4 and Cav32 inh 0.1.
`CCCN1CCC2(CC1)NC(CO)(CO)CO2` gave Cav32 inh -0.036.
Screening CC1CC2(O)c3nonc3CCC2N1O (centres undefined) returned CYP2C19 inh 6, CYP2C9 activ 1, CYP2C9 inh -2, CYP2C19 act 0.9 and Cav32 inh 0.56.
CCOC(=O)[C@@]1(C#N)[C@@H]2C=CC(C(N)=O)=CN2[C@@H](C(N)=O)[C@@H]1c1cccc(Cl)c1 was read as CYP2C19 inh 39, CYP2C9 activ 0.4, CYP2C9 inh 59*, CYP2C19 act 0.6 and Cav32 inh -0.14.
`Cc1cccc(C)c1NC(=O)CN(C)CC(=O)Nc1ccc(C#N)c(Cl)c1` gave CYP2C19 inh 36, CYP2C9 activ 0.5, CYP2C9 inh 53*, CYP2C19 act 0.6 and Cav32 inh -1.
`O=C(Nc1ccccc1)Oc1ccccc1` gave CYP2C19 inh 31, CYP2C9 activ 0.9, CYP2C9 inh 12 and CYP2C19 act 0.7.
For CCOCCN1CCN(c2nnc3n2-c2ccc(Cl)cc2C(c2ccccc2Cl)=NC3)CC1 the results were CYP2C19 inh 4, CYP2C9 activ 0.8, CYP2C9 inh 22 and CYP2C19 act 1.
For O=C(c1ccc2c(=O)n(Cc3ccc4c(c3)OCO4)c(=S)[nH]c2c1)N1CCC2(CC1)OCCO2 the results were CYP2C19 inh -2, CYP2C9 activ 0.7, CYP2C9 inh 26, CYP2C19 act 1 and Cav32 inh -3.8.
`CCC(=NCCCn1ccnc1)c1c(O)n(Cc2ccccc2)c(=O)[nH]c1=O` gave CYP2C19 inh 94*, CYP2C9 activ 0, CYP2C9 inh 97*, CYP2C19 act 0.1 and Cav32 inh 0.35.
`CC(=NCc1cccnc1)c1c(O)n(-c2ccccc2)c(=O)[nH]c1=O` gave CYP2C19 inh 57*, CYP2C9 activ 0.8, CYP2C9 inh 17, CYP2C19 act 0.4 and Cav32 inh 0.054.
Screening CN(CCc1ccccc1)Cc1ccccc1[N+](=O)[O-] returned CYP2C19 inh 91*, CYP2C9 activ 0.2, CYP2C9 inh 76* and CYP2C19 act 0.1.
Screening CC(C)(C)c1ccc(O)c(CN2CCN(c3ccccc3)CC2)c1 returned CYP2C19 inh 22, CYP2C9 activ 0.8, CYP2C9 inh 22, CYP2C19 act 0.8 and Cav32 inh 0.51.
Screening CCOC(=O)c1c(C)n(Cc2ccccc2)c2ccc(OCC(O)Cn3nc(C)nc3C)cc12 (centres undefined) returned CYP2C19 inh 54*, CYP2C9 activ 0.4, CYP2C9 inh 62* and CYP2C19 act 0.5.
`COc1ccc(CCNCc2ccccc2F)cc1OC` gave Cav32 inh -0.3.
For Cc1ccc(S(=O)(=O)NP(=O)(Oc2ccccc2)Oc2ccccc2)cc1 the results were CYP2C19 inh 13, CYP2C9 activ 0.2, CYP2C9 inh 78*, CYP2C19 act 0.9 and Cav32 inh -1.8.
`Cc1ccc(-c2cc(C(F)F)n3ncc(C(=O)N4CCC5(CC4)OCCO5)c3n2)cc1` gave CYP2C19 inh 5, CYP2C9 activ 0.5, CYP2C9 inh 47, CYP2C19 act 1 and Cav32 inh 0.17.
`CC(C)Sc1nnc([C@@H](N)Cc2ccccc2)o1` gave CYP2C19 inh 41, CYP2C9 activ 0.5, CYP2C9 inh 47, CYP2C19 act 0.6 and Cav32 inh 0.45.
CCCCOCCCn1c(N)c(C(=O)OC(C)COC)c2nc3ccccc3nc21 (centres undefined) was read as Cav32 inh -0.73.
For CC(C)(O)[C@H]1O[C@H]2CC[C@@]3(C)[C@@](O)(CC[C@H]4Cc5c([nH]c6ccccc56)[C@@]43C)C2=CC1=O the results were Cav32 inh -2.2.
CC(=O)c1c(C)[nH]c(C(=O)N2CCC3(CC2)OCCO3)c1C was read as CYP2C19 inh 54*, CYP2C9 activ 1, CYP2C9 inh -1, CYP2C19 act 0.5 and Cav32 inh 0.26.
For CC(=O)N1N=C2C3CCN(CC3)C2C1c1ccccc1 (centres undefined) the results were CYP2C19 inh -18, CYP2C9 activ 1.1, CYP2C9 inh -14, CYP2C19 act 1.2 and Cav32 inh -3.9*.
For Cc1nn(C2CCOC(C)(C)C2)c2c1C(c1ccc(OC(C)C)cc1)SCC(=O)N2 (centres undefined) the results were CYP2C19 inh -8, CYP2C9 activ 1, CYP2C9 inh -1, CYP2C19 act 1.1 and Cav32 inh -3.5.
COc1ccc(CCNC(=O)c2c(N)n(CCN3CCOCC3)c3nc4ccccc4nc23)cc1OC was read as CYP2C19 inh 54*, CYP2C9 activ 0.2, CYP2C9 inh 83*, CYP2C19 act 0.5 and Cav32 inh 0.31.
O=P(NS(=O)(=O)c1ccccc1)(Oc1ccccc1)Oc1ccccc1 was read as CYP2C19 inh 0, CYP2C9 activ 0.3, CYP2C9 inh 65*, CYP2C19 act 1 and Cav32 inh 0.13.
`CN(C)P1(N(C)C)=NC(C(F)(F)F)=NC(C(F)(F)F)=N1` gave CYP2C19 inh 15, CYP2C9 activ 1.2, CYP2C9 inh -20, CYP2C19 act 0.9 and Cav32 inh 0.024.
For CCOC(=O)c1c(NC(=O)C(c2ccccc2)c2ccccc2)sc2c1C1CCN2CC1 the results were CYP2C19 inh 23, CYP2C9 activ 0.4, CYP2C9 inh 63*, CYP2C19 act 0.8 and Cav32 inh -4.1*.
`Nc1c(C(=O)NCc2ccco2)c2nc3ccccc3nc2n1CCN1CCOCC1` gave CYP2C19 inh 35, CYP2C9 activ 0.4, CYP2C9 inh 61* and CYP2C19 act 0.6.

High-throughput results as filed in PubChem.
